Laboratory results published in the supplement of paper PMC10849652.
About 8,800 targets were measured; listed, in parts, are those with a hit and a random draw of the rest. About 0.5% of all pairs of compound and target were hits.

Legend:
Test in all cases: log2 fold change, soluble protein after heating vs DMSO (PISA); higher = thermal stabilisation; K562 lysate, 10 uM; active = over 0.2 and 3.5 SD of the protein, either way, in both replicates (recomputed)
[1] = compound: CN1CC[C@H](c2c(O)cc(O)c3c(=O)cc(-c4ccccc4Cl)oc23)[C@H](O)C1 [alvocidib]
Summary of the method: (§1)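 Log-two fold change in thermal stability relative to solvent controls is reported from duplicates. For each sample, crude K562 extract from dounce-homogenised pellets in PBS pH 7.4 with 1 mM MgCl2, at 1 mg/mL protein, was treated with 10 μM compound for 30 min. Aliquots heated for 3 min across 48°C-58°C were pooled, brought to 0.5% NP-40 at 4°C and cleared at 21,000xg for 90 min. The supernatant was quantified by TMTpro 16plex LC-MS/MS with channel sums equalised.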

[2] = compound: CN1CCc2c(c3ccccc3n2Cc2ccc(C(=O)NO)cc2)C1 [Tubastatin A]
Summary of the method: as §1

[3] = compound: CNC(=O)C1=CC=CC=C1NC2=NC(=NC=C2Cl)NC3=C(C=C(C=C3)N4CCOCC4)OC
Summary of the method: as §1

[4] = compound: CNC(=O)c1ccc(Nc2ncc(C(F)(F)F)c(NCc3nccnc3N(C)S(C)(=O)=O)n2)cc1 [defactinib]
Summary of the method: as §1

[5] = compound: CNc1nc(-c2ccc3c(N)n[nH]c3c2)cc(N2C[C@@H](C(=O)NC3CCCCC3)CC[C@H]2C)n1
Summary of the method: as §1

[6] = compound: COC(=O)N[C@@H](C)CNc1nccc(-c2cn(C(C)C)nc2-c2cc(Cl)cc(NS(C)(=O)=O)c2F)n1 [encorafenib]
Summary of the method: as §1

[7] = compound: COC(=O)[C@H](CCSC)NC(=O)C1=C(C=C(C=C1)NC[C@H](CS)N)C2=CC=CC=C2
Summary of the method: as §1

[8] = compound: COc1cc(Nc2ncc3c(n2)-c2ccc(Cl)cc2C(c2c(F)cccc2OC)=NC3)ccc1C(=O)O [alisertib]
Summary of the method: as §1

[9] = compound: COc1cc2nc(-c3cc(F)ccc3O)nc(N[C@@H]3CNC[C@H]3C(C)(C)O)c2cc1OC
Summary of the method: as §1

[10] = compound: COc1cc2ncnc(Nc3ccc(F)c(Cl)c3)c2cc1OCCCN1CCOCC1 [gefitinib]
Summary of the method: as §1

Measured: log2 fold change

KIF2A isoform 2 (UniProt O00139)
inactive: [1] 0.153

MBOAT2 (UniProt Q6ZWT7)
inactive: [1] -0.024 | [2] 0 | [3] 0.079 | [4] 0.002 | [5] -0.025 | [6] 0.156 | [7] -0.073 | [8] -0.003 | [9] 0.034 | [10] 0.064

MBTPS1 (UniProt Q14703)
inactive: [1] 0.096 | [2] -0.058 | [3] 0.013 | [4] -0.002 | [5] 0.029 | [6] 0.048 | [7] -0.036

MINK1 (UniProt Q8N4C8)
UniProt Q8N4C8, sequence (Q8N4C8 whole entry, looked up): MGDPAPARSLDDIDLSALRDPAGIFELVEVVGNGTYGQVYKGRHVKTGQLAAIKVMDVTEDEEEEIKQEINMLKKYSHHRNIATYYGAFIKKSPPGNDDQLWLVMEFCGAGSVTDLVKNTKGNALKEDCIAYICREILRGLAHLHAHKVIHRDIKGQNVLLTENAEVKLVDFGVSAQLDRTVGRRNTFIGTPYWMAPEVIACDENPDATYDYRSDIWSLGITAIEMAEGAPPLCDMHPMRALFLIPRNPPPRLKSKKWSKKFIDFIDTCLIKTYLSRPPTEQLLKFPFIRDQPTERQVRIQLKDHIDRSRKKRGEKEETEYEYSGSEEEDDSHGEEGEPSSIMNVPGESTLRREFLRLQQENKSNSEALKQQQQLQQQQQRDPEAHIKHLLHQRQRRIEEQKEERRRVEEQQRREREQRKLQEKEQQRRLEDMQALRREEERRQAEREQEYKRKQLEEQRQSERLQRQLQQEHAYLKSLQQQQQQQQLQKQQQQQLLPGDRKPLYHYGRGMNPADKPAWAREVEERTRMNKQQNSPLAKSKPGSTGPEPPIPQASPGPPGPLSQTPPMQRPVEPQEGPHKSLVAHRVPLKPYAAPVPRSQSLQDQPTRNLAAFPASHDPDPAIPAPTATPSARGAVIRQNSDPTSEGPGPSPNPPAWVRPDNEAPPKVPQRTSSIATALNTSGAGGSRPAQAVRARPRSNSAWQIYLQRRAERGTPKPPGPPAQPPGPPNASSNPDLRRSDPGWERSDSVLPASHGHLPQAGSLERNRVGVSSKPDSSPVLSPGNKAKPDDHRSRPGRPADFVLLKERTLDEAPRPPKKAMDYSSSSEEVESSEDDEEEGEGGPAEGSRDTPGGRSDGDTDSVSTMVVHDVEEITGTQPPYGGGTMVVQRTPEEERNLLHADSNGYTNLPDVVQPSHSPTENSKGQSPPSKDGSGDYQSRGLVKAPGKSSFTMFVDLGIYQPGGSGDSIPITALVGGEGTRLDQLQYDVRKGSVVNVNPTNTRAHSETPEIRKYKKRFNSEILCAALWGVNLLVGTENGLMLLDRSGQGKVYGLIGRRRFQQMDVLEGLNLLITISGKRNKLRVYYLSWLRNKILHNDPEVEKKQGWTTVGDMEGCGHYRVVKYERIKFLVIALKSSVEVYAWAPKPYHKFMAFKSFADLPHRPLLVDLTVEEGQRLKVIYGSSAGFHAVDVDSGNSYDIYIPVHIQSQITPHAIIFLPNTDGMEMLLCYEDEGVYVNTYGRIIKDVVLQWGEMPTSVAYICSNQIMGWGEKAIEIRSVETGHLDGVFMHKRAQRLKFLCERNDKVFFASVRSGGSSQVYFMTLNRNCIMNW
inactive: [1] -0.049 | [2] -0.137 | [3] 0.055 | [4] 0.025 | [5] 0.109 | [6] -0.133 | [7] 0.022 | [8] 0.051 | [9] -0.003

MAP11 (UniProt Q8WVR3)
UniProt Q8WVR3, sequence (Q8WVR3 whole entry, looked up): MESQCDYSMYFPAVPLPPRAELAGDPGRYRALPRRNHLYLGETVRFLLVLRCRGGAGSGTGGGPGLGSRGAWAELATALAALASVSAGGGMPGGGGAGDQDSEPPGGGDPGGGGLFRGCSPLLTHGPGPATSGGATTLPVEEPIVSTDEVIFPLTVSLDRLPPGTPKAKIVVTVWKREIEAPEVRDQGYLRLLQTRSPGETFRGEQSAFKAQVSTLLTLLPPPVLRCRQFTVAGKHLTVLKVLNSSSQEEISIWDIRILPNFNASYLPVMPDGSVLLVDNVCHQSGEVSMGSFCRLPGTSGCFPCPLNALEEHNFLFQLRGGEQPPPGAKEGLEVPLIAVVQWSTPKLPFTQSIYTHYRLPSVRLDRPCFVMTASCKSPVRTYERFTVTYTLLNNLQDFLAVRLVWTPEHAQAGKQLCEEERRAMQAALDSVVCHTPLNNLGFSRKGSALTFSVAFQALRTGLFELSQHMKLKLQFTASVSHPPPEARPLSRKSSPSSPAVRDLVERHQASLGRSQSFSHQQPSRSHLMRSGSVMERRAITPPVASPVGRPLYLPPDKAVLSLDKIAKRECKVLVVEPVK
inactive: [1] -0.117 | [2] -0.091 | [3] 0.021 | [4] 0.076 | [5] 0.004 | [6] -0.058 | [7] -0.084 | [8] -0.001 | [9] -0.025 | [10] -0.046

KIF14 (UniProt Q15058)
inactive: [1] -0.031 | [2] -0.217 | [3] 0.032 | [4] 0.043 | [5] 0.011 | [6] 0.038 | [7] 0.045 | [8] -0.028 | [9] 0.013 | [10] 0.001

METTL7A (UniProt Q9H8H3)
inactive: [1] -0.079 | [2] 0.014 | [3] 0.003 | [4] 0.011 | [5] 0.041 | [6] -0.041 | [7] 0.151 | [8] -0.036 | [9] -0.01 | [10] -0.046

KMT2A isoform 3 (UniProt Q03164)
inactive: [1] -0.073 | [2] 0.011 | [3] -0.07 | [4] -0.054 | [5] -0.069 | [6] -0.118 | [7] -0.037 | [8] -0.371 | [9] 0.061 | [10] -0.172

LUZP1 (UniProt Q86V48)
UniProt Q86V48, sequence (Q86V48 whole entry, looked up): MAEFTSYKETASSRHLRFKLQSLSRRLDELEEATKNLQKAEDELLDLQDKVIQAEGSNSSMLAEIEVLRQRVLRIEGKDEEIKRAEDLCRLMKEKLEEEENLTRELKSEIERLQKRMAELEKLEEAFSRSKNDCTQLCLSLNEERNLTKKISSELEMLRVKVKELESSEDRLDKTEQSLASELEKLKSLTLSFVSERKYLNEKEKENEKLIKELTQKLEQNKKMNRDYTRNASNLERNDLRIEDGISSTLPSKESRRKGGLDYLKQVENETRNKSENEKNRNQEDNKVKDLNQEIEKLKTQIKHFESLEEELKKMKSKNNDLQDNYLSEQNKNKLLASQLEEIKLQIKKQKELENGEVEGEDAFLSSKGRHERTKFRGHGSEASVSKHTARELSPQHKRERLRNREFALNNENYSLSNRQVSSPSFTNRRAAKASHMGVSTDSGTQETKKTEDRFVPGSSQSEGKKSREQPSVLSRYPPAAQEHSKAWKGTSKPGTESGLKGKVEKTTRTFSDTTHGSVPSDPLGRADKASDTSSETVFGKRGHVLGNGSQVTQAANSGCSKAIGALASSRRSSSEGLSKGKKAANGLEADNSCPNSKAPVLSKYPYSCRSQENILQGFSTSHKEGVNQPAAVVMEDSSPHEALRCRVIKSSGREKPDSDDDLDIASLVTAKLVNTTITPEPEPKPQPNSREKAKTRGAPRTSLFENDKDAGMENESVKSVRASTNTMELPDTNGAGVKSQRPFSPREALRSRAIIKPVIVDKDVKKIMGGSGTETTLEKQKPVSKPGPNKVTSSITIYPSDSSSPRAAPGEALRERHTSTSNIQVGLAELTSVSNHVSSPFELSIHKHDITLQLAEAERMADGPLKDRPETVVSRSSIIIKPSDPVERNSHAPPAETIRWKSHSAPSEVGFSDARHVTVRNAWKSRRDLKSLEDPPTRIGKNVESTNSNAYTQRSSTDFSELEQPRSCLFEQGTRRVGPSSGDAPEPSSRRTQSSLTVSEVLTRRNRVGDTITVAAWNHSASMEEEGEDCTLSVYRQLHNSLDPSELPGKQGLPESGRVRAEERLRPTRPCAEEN
inactive: [1] -0.027 | [2] -0.061 | [3] 0.099 | [4] -0.056 | [5] 0.004 | [6] 0.023 | [7] -0.074 | [8] -0.014 | [9] 0.012 | [10] 0.039

LAMP1 (UniProt P11279)
UniProt P11279, sequence (P11279 whole entry, looked up): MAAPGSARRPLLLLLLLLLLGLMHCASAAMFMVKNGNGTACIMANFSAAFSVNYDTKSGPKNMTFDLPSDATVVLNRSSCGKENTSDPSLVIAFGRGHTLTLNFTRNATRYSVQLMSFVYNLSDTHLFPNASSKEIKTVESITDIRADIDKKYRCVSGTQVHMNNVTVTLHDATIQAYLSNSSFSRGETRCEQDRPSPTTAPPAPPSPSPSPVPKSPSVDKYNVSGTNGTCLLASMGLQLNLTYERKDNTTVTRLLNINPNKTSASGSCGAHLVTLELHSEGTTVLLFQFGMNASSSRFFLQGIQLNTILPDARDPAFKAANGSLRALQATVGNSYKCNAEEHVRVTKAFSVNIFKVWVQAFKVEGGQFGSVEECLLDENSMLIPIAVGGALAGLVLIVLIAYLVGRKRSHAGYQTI
inactive: [1] -0.242 | [2] 0.051 | [3] -0.013 | [4] -0.03 | [5] 0.059 | [6] 0.015 | [7] -0.047 | [8] 0.017 | [9] 0.028 | [10] 0.053

LETM1 (UniProt O95202)
UniProt O95202, sequence (O95202 whole entry, looked up): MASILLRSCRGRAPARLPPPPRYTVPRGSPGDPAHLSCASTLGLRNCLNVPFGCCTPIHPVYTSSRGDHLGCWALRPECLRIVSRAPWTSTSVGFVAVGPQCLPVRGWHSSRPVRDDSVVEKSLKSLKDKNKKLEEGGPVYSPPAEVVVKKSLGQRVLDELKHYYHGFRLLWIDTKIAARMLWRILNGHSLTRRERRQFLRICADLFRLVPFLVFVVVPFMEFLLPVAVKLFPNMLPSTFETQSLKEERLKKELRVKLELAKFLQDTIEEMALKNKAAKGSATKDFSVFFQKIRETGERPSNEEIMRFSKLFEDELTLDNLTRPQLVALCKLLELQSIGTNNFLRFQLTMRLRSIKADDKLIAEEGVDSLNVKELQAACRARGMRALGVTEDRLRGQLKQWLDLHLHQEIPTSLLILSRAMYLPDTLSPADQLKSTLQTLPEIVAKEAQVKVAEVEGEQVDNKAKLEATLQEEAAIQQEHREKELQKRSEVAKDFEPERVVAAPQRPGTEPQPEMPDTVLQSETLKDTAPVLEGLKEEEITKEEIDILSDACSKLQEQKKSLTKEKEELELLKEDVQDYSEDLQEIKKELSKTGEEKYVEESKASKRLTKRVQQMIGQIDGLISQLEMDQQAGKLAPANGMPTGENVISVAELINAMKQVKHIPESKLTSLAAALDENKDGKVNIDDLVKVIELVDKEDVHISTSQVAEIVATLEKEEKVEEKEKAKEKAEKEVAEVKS
inactive: [1] -0.046 | [2] -0.033 | [3] 0.018 | [4] -0.007 | [5] -0.027 | [6] -0.001 | [7] -0.018 | [8] -0.022 | [9] -0.166 | [10] -0.04

KRAS (UniProt P01116)
UniProt P01116, sequence (P01116 whole entry, looked up): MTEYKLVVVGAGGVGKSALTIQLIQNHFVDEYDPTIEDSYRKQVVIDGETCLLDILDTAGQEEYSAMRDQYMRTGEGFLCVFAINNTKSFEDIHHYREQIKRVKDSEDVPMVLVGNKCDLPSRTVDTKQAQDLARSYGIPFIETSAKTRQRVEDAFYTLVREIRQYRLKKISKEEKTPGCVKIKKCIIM
inactive: [1] -0.071 | [2] 0.059 | [3] -0.048 | [4] -0.01 | [5] -0.005 | [6] 0.01 | [7] 0.043 | [8] -0.016 | [9] -0.042 | [10] 0.139

MIF4GD isoform 3 (UniProt A9UHW6)
UniProt A9UHW6, sequence (A9UHW6 whole entry, looked up): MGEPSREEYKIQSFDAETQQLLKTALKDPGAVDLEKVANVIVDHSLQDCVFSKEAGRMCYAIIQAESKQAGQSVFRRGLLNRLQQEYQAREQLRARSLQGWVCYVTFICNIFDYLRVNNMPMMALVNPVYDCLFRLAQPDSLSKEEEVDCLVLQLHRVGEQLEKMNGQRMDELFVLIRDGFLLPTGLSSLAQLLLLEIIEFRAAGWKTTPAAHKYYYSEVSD
inactive: [1] 0.021 | [2] 0.014 | [3] 0.002 | [4] -0.01 | [5] -0.066 | [6] -0.012 | [7] 0.01 | [8] -0.037 | [9] 0.007 | [10] 0.049

MLST8 (UniProt Q9BVC4)
UniProt Q9BVC4, sequence (Q9BVC4 whole entry, looked up): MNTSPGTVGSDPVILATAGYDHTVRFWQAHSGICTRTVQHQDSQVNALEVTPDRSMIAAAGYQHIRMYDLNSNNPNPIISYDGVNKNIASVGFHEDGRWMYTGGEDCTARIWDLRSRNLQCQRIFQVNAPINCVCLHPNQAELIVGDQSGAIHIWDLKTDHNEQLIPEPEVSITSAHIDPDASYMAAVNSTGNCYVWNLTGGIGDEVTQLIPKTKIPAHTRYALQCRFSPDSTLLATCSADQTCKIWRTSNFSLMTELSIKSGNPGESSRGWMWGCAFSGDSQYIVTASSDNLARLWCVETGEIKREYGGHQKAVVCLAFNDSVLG
inactive: [1] 0.009 | [2] -0.072 | [3] -0.059 | [4] -0.023 | [5] -0.059 | [6] -0.012 | [7] 0.038 | [8] -0.016 | [9] -0.01 | [10] -0.004

MON2 isoform 5 (UniProt Q7Z3U7)
inactive: [1] 0.003 | [2] -0.149 | [3] 0.018 | [4] 0.023 | [5] -0.014 | [6] 0.034 | [7] -0.035 | [8] -0.004 | [9] 0 | [10] 0.005
